# Reference: PubChem BioAssay AID1159580 (chemical genetic matrix, 2015)
# About 2,000 (36%) of roughly 5,500 compounds were called active. Inconclusive results (about 18%) are left out. The list shows a part of the results. Values without a mark were called inactive. Rule as the data show it: active = normalized growth mostly below about 0.91 (no sharp cut-off); inconclusive = no clear call, values can overlap the other calls; inactive = mostly above about 0.92.
# Test: chemical genetic growth profiling, strain panel (AID 1159580);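 also: tested at 20 µM; growth read once vehicle control cultures reached saturation at 30 °C; 1 = growth at the plate median or of vehicle wells; lower values mean less growth of the strain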
# Settings: S. cerevisiae deletion strains, growth OD
smiles,measurement,setting,value
O=C1N(c2ccccc2)c2ccccc2C1(Cc1ccncc1)Cc1ccncc1,normalized growth,"locus YAL040C, strain CLN3, hits give low values",1.01
same,normalized growth,"locus YCL061C, strain MRC1 (second series), hits give low values",1.01
same,normalized growth,"locus YDR150W, strain NUM1, hits give low values",1
same,normalized growth,"locus YDR363W, strain ESC2, hits give low values",1.03
same,normalized growth,"locus YER002W, strain NOP16, hits give low values",0.988
same,normalized growth,"locus YJR075W, strain HOC1, hits give low values",1.02
same,normalized growth,"locus YMR307W, strain GAS1, hits give low values",0.997
same,normalized growth,"locus YNL175C, strain NOP13, hits give low values",0.996
same,normalized growth,"locus YNL197C, strain WHI3, hits give low values",0.997
same,normalized growth,"locus YNL224C, strain SQS1, hits give low values",1
same,normalized growth,"locus YNL322C, strain KRE1, hits give low values",1.03
same,normalized growth,"locus YOR083W, strain WHI5 (second series), hits give low values",1.02
same,normalized growth,"locus YPL055C, strain LGE1, hits give low values",1.03
same,normalized growth,"locus YPL241C, strain CIN2, hits give low values",0.995
CC1(C)CC2C1CC[C@]1(C)CCC3C(C(=O)O)CC(=O)O[C@@]32C1 (some centres not stated),normalized growth,"locus YAL021C, strain ccr4, hits give low values",1.07
same,normalized growth,"locus YAL026C, strain drs2, hits give low values",1.07
same,normalized growth,"locus YAL030W, strain snc1, hits give low values",1.04
same,normalized growth,"locus YBL061C, strain skt5, hits give low values",1.03
same,normalized growth,"locus YBR009C, strain hhf1, hits give low values",1.03
same,normalized growth,"locus YBR023C, strain chs3, hits give low values",1.02
same,normalized growth,"locus YBR171W, strain sec66, hits give low values",1.07
same,normalized growth,"locus YBR231C, strain swc5, hits give low values",1.06
same,normalized growth,"locus YBR279W, strain paf1, hits give low values",1.01
same,normalized growth,"locus YCL011C, strain gbp2, hits give low values",1.03
same,normalized growth,"locus YCL016C, strain dcc1, hits give low values",1.06
same,normalized growth,"locus YCL061C, strain MRC1, hits give low values",1.03
same,normalized growth,"locus YCR088W, strain abp1, hits give low values",1.03
same,normalized growth,"locus YDL005C, strain med2, hits give low values",1.04
same,normalized growth,"locus YDL040C, strain nat1, hits give low values",1.05
same,normalized growth,"locus YDR001C, strain nth1, hits give low values",1.04
same,normalized growth,"locus YDR069C, strain doa4, hits give low values",1.06
same,normalized growth,"locus YDR137W, strain rgp1, hits give low values",1.04
same,normalized growth,"locus YDR159W, strain sac3, hits give low values",1.05
same,normalized growth,"locus YDR195W, strain ref2",1.06
same,normalized growth,"locus YDR297W, strain sur2, hits give low values",1.05
same,normalized growth,"locus YDR334W, strain swr1, hits give low values",1.09
same,normalized growth,"locus YDR335W, strain msn5, hits give low values",1.15 [resistant] (active)
same,normalized growth,"locus YDR392W, strain spt3, hits give low values",1.14
same,normalized growth,"locus YEL003W, strain gim4, hits give low values",1.02
same,normalized growth,"locus YEL037C, strain rad23, hits give low values",1.06
same,normalized growth,"locus YEL061C, strain CIN8 (second series), hits give low values",1.04
same,normalized growth,"locus YER015W, strain faa2, hits give low values",1.02
same,normalized growth,"locus YER016W, strain bim1, hits give low values",1.04
same,normalized growth,"locus YER111C, strain swi4, hits give low values",1.01
same,normalized growth,"locus YER155C, strain BEM2 (second series), hits give low values",1.04
same,normalized growth,"locus YFR010W, strain ubp6, hits give low values",1.09
same,normalized growth,"locus YGL167C, strain pmr1, hits give low values",1.05
same,normalized growth,"locus YGL173C, strain kem1, hits give low values",1.03
same,normalized growth,"locus YGL227W, strain vid30, hits give low values",1.02
same,normalized growth,"locus YGL240W, strain doc1, hits give low values",1.06
same,normalized growth,"locus YGL253W, strain hxk2, hits give low values",1.06
same,normalized growth,"locus YHR013C, strain ard1, hits give low values",1.05
same,normalized growth,"locus YHR027C, strain rpn1, hits give low values",1.03
same,normalized growth,"locus YHR030C, strain SLT2, hits give low values",1
same,normalized growth,"locus YHR079C, strain IRE1, hits give low values",1
same,normalized growth,"locus YHR142W, strain chs7, hits give low values",1.05
same,normalized growth,"locus YJL092W, strain hpr5, hits give low values",1.07
same,normalized growth,"locus YJL095W, strain BCK1 (second series), hits give low values",1.04
same,normalized growth,"locus YJL095W, strain BCK1, hits give low values",0.99
same,normalized growth,"locus YJL115W, strain asf1, hits give low values",1.06
same,normalized growth,"locus YJL129C, strain trk1, hits give low values",1.09
same,normalized growth,"locus YJL154C, strain vps35, hits give low values",1.05
same,normalized growth,"locus YJL164C, strain tpk1, hits give low values",1.02
same,normalized growth,"locus YJL166W, strain qcr8, hits give low values",1.05
same,normalized growth,"locus YJL187C, strain SWE1, hits give low values",1.03
same,normalized growth,"locus YJR066W, strain TOR1, hits give low values",0.942
same,normalized growth,"locus YKL160W, strain elf1, hits give low values",1.05
same,normalized growth,"locus YKR026C, strain gcn3, hits give low values",1.02
same,normalized growth,"locus YKR091W, strain srl3, hits give low values",1.04
same,normalized growth,"locus YLL001W, strain dnm1, hits give low values",1.07
same,normalized growth,"locus YLL026W, hits give low values",1.01
same,normalized growth,"locus YLL041C, strain sdh2, hits give low values",1.01
same,normalized growth,"locus YLR027C, strain aat2, hits give low values",1.04
same,normalized growth,"locus YLR113W, strain HOG1, hits give low values",0.98
same,normalized growth,"locus YLR221C, strain rsa3, hits give low values",1.02
same,normalized growth,"locus YLR258W, strain gsy2, hits give low values",1.1 [resistant] (active)
same,normalized growth,"locus YLR262C, strain YPT6 (second series), hits give low values",1.07
same,normalized growth,"locus YLR320W, strain mms22, hits give low values",1.05
same,normalized growth,"locus YLR342W, strain FKS1, hits give low values",1.02
same,normalized growth,"locus YLR357W, strain rsc2, hits give low values",1.13
same,normalized growth,"locus YLR370C, strain arc18, hits give low values",1.03
same,normalized growth,"locus YLR384C, strain iki3, hits give low values",1.01
same,normalized growth,"locus YML120C, strain ndi1, hits give low values",1.04
same,normalized growth,"locus YMR058W, strain fet3, hits give low values",1.03
same,normalized growth,"locus YMR125W, strain sto1, hits give low values",1.06
same,normalized growth,"locus YMR129W, hits give low values",1.05
same,normalized growth,"locus YMR205C, strain PFK2, hits give low values",1.04
same,normalized growth,"locus YMR231W, strain pep5, hits give low values",1.03
same,normalized growth,"locus YNL071W, strain lat1, hits give low values",1.04
same,normalized growth,"locus YNL183C, strain NPR1, hits give low values",0.931
same,normalized growth,"locus YNL209W, strain ssb2, hits give low values",1.01
same,normalized growth,"locus YNL322C, strain KRE1 (second series), hits give low values",1.02
same,normalized growth,"locus YNR049C, strain mso1, hits give low values",1.05
same,normalized growth,"locus YOR001W, strain rrp6, hits give low values",1.06
same,normalized growth,"locus YOR070C, strain gyp1, hits give low values",1.14 [resistant] (active)
same,normalized growth,"locus YOR080W, strain dia2, hits give low values",1.1 [resistant] (active)
same,normalized growth,"locus YOR083W, strain WHI5, hits give low values",1.08
same,normalized growth,"locus YOR106W, strain vam3, hits give low values",1.05
same,normalized growth,"locus YOR231W, strain MKK1, hits give low values",0.985
same,normalized growth,"locus YOR265W, strain rbl2, hits give low values",1.05
same,normalized growth,"locus YOR270C, strain vph1, hits give low values",1.14
same,normalized growth,"locus YOR290C, strain snf2, hits give low values",1.18 [resistant] (active)
same,normalized growth,"locus YPL051W, strain arl3, hits give low values",1.03
same,normalized growth,"locus YPL078C, strain atp4, hits give low values",1.07
same,normalized growth,"locus YPL106C, strain sse1, hits give low values",1.11
same,normalized growth,"locus YPL240C, strain hsp82, hits give low values",1.02
same,normalized growth,"locus YPL256C, strain CLN2, hits give low values",0.967
